ERAP1 inh = blocks human ERAP1 aminopeptidase activity | 340,000 tested, 0.15% active | inhibition, % at 10.7 µM | recombinant ERAP1, Leu-AMC fluorescence, 60 min | Q9NZ08;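 active means mean replicate inhibition of at least 30%, or all replicates individually reaching that 30% level; inactive means mean below 30% and not every replicate reaching it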;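 further: 0% = neutral control wells and 100% = L-leucinethiol positive control wells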
FGF22 binding = shifts melting point of recombinant human FGF22. 340,000 tested, 1.5% active. activity (Tm shift, normalised), % at 9.99 µM. Q9HCT0. recombinant FGF22 thermal shift, SYPRO orange fluorescence; percent of sucrose octasulfate shift, DMSO zero;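 active means mean Tm shift, scaled 0 neutral to 100 positive control, at about 1.3% or above, every replicate too, limit read from the data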
SIRT5 inh = sirtuin-5 (human) deacylase inhibition; Purified SirT5, succinyl-peptide AMC, trypsin-coupled fluorescence; inhibition, % at 15 µM; 330,000 tested, 1.1% active; in the data active means inhibition above about 15%
GSIS activator = primary screen for activators of insulin secretion dependent on glucose, INS-1E cells, GLuc reporter luminescence; AID 743287; INS-1E GLuc reporter insulin secretion, 2-3 h; 370,000 tested, 0.61% active; activation, % at 16.6 µM;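 active means lowest replicate activation of at least 40%, so every replicate reaches that level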;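 further: 0% = median of neutral control wells and 100% = median of IBMX positive control wells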
Casp6 inh = caspase-6 (human) enzyme inhibition. P55212. purified caspase-6, Z-VEID-R110 cleavage fluorescence. inhibition, % at 12.5 µM. 350,000 tested, 0.53% active;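 active means mean inhibition across replicates at least about 35%, with every replicate also reaching that limit, limit read from the data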;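 further: 0% = median of neutral control wells and 100% = no fluorescence left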
The depositor's hits bear a star. Shown are actives, neighbours in structure and some others; about 3.3% of the full set was active somewhere.

For C[C@@H]1CN([C@@H](C)CO)C(=O)c2cc(NS(=O)(=O)c3ccccc3)ccc2O[C@H]1CN(C)S(=O)(=O)c1cn(C)cn1 the results were ERAP1 inh -1.0, FGF22 binding 0.1, SIRT5 inh -2.4, GSIS activator 12.5 and Casp6 inh -0.2.
CN(C)C(=O)C[C@@H]1CC[C@@H]2[C@@H](COc3ccc(NC(=O)C4CCOCC4)cc3C(=O)N2C)O1 was read as ERAP1 inh 0.8, FGF22 binding -0.1, SIRT5 inh -6.0, GSIS activator 0.3 and Casp6 inh 2.1.
`CO[C@@H]1CN(C)C(=O)c2ccc(NS(=O)(=O)c3ccccc3F)cc2OC[C@@H](C)NC[C@@H]1C` gave ERAP1 inh -0.4, FGF22 binding 0.0, SIRT5 inh -1.2, GSIS activator 4.0 and Casp6 inh 1.0.
For CCNC(=O)Nc1ccc2c(c1)C(=O)N(C)[C@@H]1CC[C@@H](CC(=O)NCc3cccc(F)c3)O[C@@H]1CO2 the results were FGF22 binding 0.4 and GSIS activator -2.4.
For C[C@H](CO)N1C[C@H](C)[C@H](CN(C)CC2CC2)Oc2ncc(C#CC3(O)CCCC3)cc2C1=O the results were ERAP1 inh 2.0, SIRT5 inh 18.2*, GSIS activator 2.9 and Casp6 inh -0.3.
Screening COc1cc(/C=C(\C(=O)O)c2ccc(S(=O)(=O)N3CCCC3)s2)cc(OC)c1 returned ERAP1 inh -1.2, FGF22 binding 0.0, SIRT5 inh 0.1, GSIS activator -1.5 and Casp6 inh 41.2*.
`CC1CCCN(C(=S)Nc2ccc(S(=O)(=O)N3CCCCC3)cc2)C1` (centres undefined) gave ERAP1 inh 3.8, FGF22 binding -0.3, SIRT5 inh 3.1, GSIS activator -15.9 and Casp6 inh -0.7.
C[C@@H]1CN([C@H](C)CO)C(=O)c2cc(NS(=O)(=O)c3cccs3)ccc2O[C@@H]1CN(C)S(=O)(=O)c1ccccc1 was read as ERAP1 inh 3.5, FGF22 binding -0.3, SIRT5 inh 5.9, GSIS activator -1.9 and Casp6 inh 0.0.
CO[C@H]1CN(C)C(=O)c2ccc(NC(C)=O)cc2OC[C@H](C)N(Cc2nccs2)C[C@@H]1C was read as ERAP1 inh 1.1, FGF22 binding -0.1, SIRT5 inh 18.4*, GSIS activator -8.6 and Casp6 inh 7.8.
Screening CC1(C(=O)NS(=O)(=O)c2ccccc2)CCN1C(=O)Cc1cccc2ccccc12 (centres undefined) returned ERAP1 inh 1.3, FGF22 binding -0.2, SIRT5 inh 1.1, GSIS activator -10.9 and Casp6 inh 0.8.
C[C@@H]1CN([C@@H](C)CO)C(=O)CCCn2cc(nn2)CO[C@H]1CN(C)Cc1ccc(O)cc1 was read as ERAP1 inh -2.1, FGF22 binding 0.0, SIRT5 inh -2.5, GSIS activator 2.0 and Casp6 inh 2.0.
CCc1ccc(NC(=O)CO/N=C(\C)c2cc3ccccc3o2)cc1 was read as ERAP1 inh -4.7, FGF22 binding 43.8*, SIRT5 inh 0.7, GSIS activator -7.4 and Casp6 inh 0.4.
`COc1ccccc1NC(=O)/C=C/c1ccc2c(c1)OCO2` gave ERAP1 inh -2.3, FGF22 binding 0.1, SIRT5 inh 1.1, GSIS activator 31.7 and Casp6 inh 4.9.
For O=[N+]([O-])c1cccc(/C=N/Nc2nc(N3CCOCC3)nc(N3CCOCC3)n2)c1 the results were ERAP1 inh 3.8, FGF22 binding 44.3*, SIRT5 inh 0.0, GSIS activator 6.7 and Casp6 inh -0.9.
Cc1ccc(S(=O)(=O)Nc2cccc3c2O[C@H](CN(C)C(=O)Nc2ccc4c(c2)OCO4)[C@@H](C)CN([C@H](C)CO)C3=O)cc1 was read as ERAP1 inh -2.1, FGF22 binding 0.1, SIRT5 inh -0.9, GSIS activator -2.0 and Casp6 inh 0.1.
Cc1nc2cc(NS(=O)(=O)c3cccc(F)c3)ccc2s1 was read as ERAP1 inh -0.9, FGF22 binding 44.1*, SIRT5 inh 0.3, GSIS activator -17.0 and Casp6 inh -2.0.
For CCOC(=O)c1sc(=NC(=O)c2ccc(C)c(C)c2)n(C)c1C the results were ERAP1 inh 4.7, FGF22 binding 43.1*, SIRT5 inh -1.9, GSIS activator 5.4 and Casp6 inh -0.4.
Screening COc1cc(OC)cc(C(=O)N2CCN(Cc3ccccc3Br)CC2)c1 returned ERAP1 inh 1.0, FGF22 binding 43.2*, SIRT5 inh -1.0, GSIS activator -23.3 and Casp6 inh 2.8.
For C[C@@H]1CCCCO[C@@H](CN(C)Cc2ccc3c(c2)OCO3)[C@@H](C)CN([C@@H](C)CO)C(=O)c2cc(NC(=O)c3ccccc3)ccc2O1 the results were ERAP1 inh -0.6, FGF22 binding 0.0, SIRT5 inh 5.4, GSIS activator -27.2 and Casp6 inh 1.3.

Screening data deposited in PubChem by Broad Institute.
